# Hits are enriched below; roughly 1.5% of the tested compounds scored in any of these assays.
# MEX-5 binding: C. elegans MEX-5 TCR-2 RNA binding activity. Q9XUB2. MEX-5/FITC-TCR2 RNA binding, fluorescence polarization; hits give low values. activity score (negative = inhibition of binding), % at 10 µM. hit rate 0.38% among 300,000. AID 1832;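 active means inhibition past about -25% in most replicates, and total fluorescence under double the plate's negative control median, limit read from the data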
# MCL1-BIM inh: disrupts human MCL1 binding to BIM-BH3 peptide; AID 2057; hit rate 0.68% among 320,000; inhibition, % at 10.9 µM; Q07820; GST-MCL1 / FITC-Bim-BH3 fluorescence polarization;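 active means inhibition above the mean inhibition of all tested compounds plus 3 SD, set per campaign, cut at about 40% in these data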;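 further: higher means more loss of mP so more displacement of Bim peptide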
# EBV gp42 block: blocks Epstein-Barr virus glycoprotein 42 binding. inhibition, % (tested at 21.74 µM). Fluorescence polarization binding assay, mP read-out. hit rate 0.42% among 220,000. Q1HVG2; in the data active means inhibition above about 50%
# E coli Lon inh: inhibits E. coli Lon protease; purified E. coli Lon protease, fluorescence polarization; inhibition, % at 7.94 µM; hit rate 0.42% among 360,000; P0A9M0; in the data active means inhibition above about 13%, passing the limit was not always enough
# BCLXL inh: blocks human Bcl-xL binding to Bim BH3 peptide. Q07817. GST-Bcl-xL / FITC-Bim BH3 peptide fluorescence polarization. inhibition, % at 10.9 µM. hit rate 0.7% among 320,000. AID 2129;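 active means inhibition above the mean of all tested compounds plus 3 SD, cutoff set per campaign, cut at about 30% in these data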;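 further: inhibitors lower millipolarization by displacing the labeled peptide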
# GLD-1 TGE inh: GLD-1-TGE RNA interaction inhibition (C. elegans); purified GLD-1 + fluorescein TGE RNA, fluorescence polarization; inhibition, % at 5.96 µM; hit rate 0.44% among 320,000;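 active means percent inhibition above a per-plate cutoff, the plate mean of test compounds plus 3 SD, cut at about 30% in these data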
# Target sequence (Q17339 whole entry, looked up): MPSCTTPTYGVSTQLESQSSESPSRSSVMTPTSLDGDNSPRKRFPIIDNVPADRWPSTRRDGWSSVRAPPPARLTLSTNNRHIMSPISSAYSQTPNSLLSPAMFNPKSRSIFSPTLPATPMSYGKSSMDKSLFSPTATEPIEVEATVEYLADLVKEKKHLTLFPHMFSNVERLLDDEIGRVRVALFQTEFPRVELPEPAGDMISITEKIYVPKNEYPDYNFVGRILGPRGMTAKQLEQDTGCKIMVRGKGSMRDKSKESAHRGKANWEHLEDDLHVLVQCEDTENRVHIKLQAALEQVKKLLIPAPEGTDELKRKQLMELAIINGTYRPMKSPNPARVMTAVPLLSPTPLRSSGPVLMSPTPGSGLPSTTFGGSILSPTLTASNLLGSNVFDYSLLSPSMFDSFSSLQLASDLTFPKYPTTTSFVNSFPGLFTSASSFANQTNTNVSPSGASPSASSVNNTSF
# Numbers stand for hits; i = inactive; ? = inconclusive; nt = no result given; + = active, no number.
SMILES,MEX-5 binding,MCL1-BIM inh,EBV gp42 block,E coli Lon inh,BCLXL inh,GLD-1 TGE inh
CCOC(=O)C1CCN(C(=O)c2ccc3c(c2)NC(=O)/C(=C/c2ccccc2)S3)CC1,i,i,nt,i,i,i
CC1CCCCC1NC(=O)CCC(=O)N1CCOc2ccc(Cl)cc21 (stereo unspecified),i,i,nt,i,i,i
CNc1ccc(/C=C(\C#N)c2ccccn2)cc1[N+](=O)[O-],i,40,i,i,37,i
CC[C@]12c3[nH]c4ccccc4c3CCN1C(=O)C(CC(=O)NCCCn1ccnc1)C[C@@H]2C(=O)N1CCN(C(=O)c2ccco2)CC1 (stereo partly specified),nt,nt,nt,i,nt,i
CCCn1nc(-c2ccccc2)c2nc3ccccc3nc21,nt,i,64.8,nt,i,i
CC(=O)c1cn(-c2ccc(Cl)cc2)c(=O)n(Cc2ccc(F)cc2)c1=O,i,i,i,i,i,i
CCN(CC)c1ccc2c(c1)C(=O)N(C)C2=O,i,i,i,i,i,i
O=C1N=c2ccccc2=C1c1sc(Nc2cccc(O)c2)nc1O,i,i,nt,i,i,i
COc1ccc(C2C=C(c3cccs3)Nc3nc(CCCO)nn32)cc1 (stereo unspecified),nt,+,151,nt,176,144
Cc1ccc(Nc2ccc([N+](=O)[O-])ccc2=O)cc1,-28,i,nt,i,i,i
CC1(C)C2CCC1(C)C(SC(=N)N)C2 (stereo unspecified),nt,nt,nt,i,nt,nt
CC(C)CNc1c(N)n(CC(C)C)c(=O)[nH]c1=O,nt,nt,i,i,nt,nt
Cn1cc(/C=C/c2cc[n+](C)cc2)c2cc(Cl)ccc21,?,i,nt,i,i,51.8
COC(=O)CCC(=O)OC1(C)C(=O)C2=CN(CC(C)C)C(c3ccc(OC)cc3)=CC2=C(Br)C1=O (stereo unspecified),i,46,i,nt,43,i
CN(c1ncc(C(F)(F)F)cc1Cl)N1C(=O)C2ONC3(C(=O)CC(C)(C)CC3=O)C2C1=O (stereo unspecified),i,i,i,i,i,i
O=C1CCNc2c(Cl)cc(Cl)cc21,i,i,71,i,32,i
COc1cccc(N=Nc2c(=O)[nH]n3c(=O)cc(C)[nH]c23)c1,-32,i,i,i,i,i
Nc1c(Cl)ncnc1N/N=C/c1ccccn1,nt,i,i,nt,i,i
O=C(/C=C(\O)c1ccccc1)C(=O)NNC(=O)c1ccccc1[N+](=O)[O-],-48,i,nt,i,i,i
CC1(C(=O)NS(=O)(=O)c2ccccc2Cl)CCN1C(=O)C/C=C/c1ccccc1 (stereo unspecified),nt,nt,nt,i,nt,nt
O=C(NCCCc1ccccc1)c1cc(COc2ccc(F)cc2Cl)on1,i,i,nt,i,34.9,i
Cc1cccc(NC(=O)CN2C(=O)S/C(=C\c3ccc(O)c([N+](=O)[O-])c3)C2=O)c1,i,i,i,i,i,i
O=C(CN1C(=O)COc2ccccc21)NCCN1CCOCC1,i,i,nt,i,i,i
O=C(O)C1Nc2c(cccc2C(F)(F)F)C2C=CCC12 (stereo unspecified),-29,nt,nt,nt,nt,nt
Cc1nc2sc(-c3ccccc3)cc2c(=O)n1N,-31.9,i,i,i,i,i
SMILES,MEX-5 binding,MCL1-BIM inh,EBV gp42 block,E coli Lon inh,BCLXL inh,GLD-1 TGE inh
CC(C)Cn1c(N)c(C(=O)COC(=O)c2cc(S(=O)(=O)N3CCOCC3)ccc2Br)c(=O)n(C)c1=O,nt,nt,nt,i,nt,i
COc1cccc(CNCc2ccccc2Br)c1OC,i,i,nt,i,i,i
Cc1ccc(C)c2nc3sc(C(=O)N4CCCc5ccccc54)c(N)c3cc12,i,i,141.7,i,i,i
CCn1c2ccccc2c(=O)c2ccccc21,-28,i,i,i,i,i
Clc1ccc(-c2cn(-c3nc4ccccc4s3)nn2)cc1,nt,nt,nt,i,nt,nt
Cc1ccccc1-c1cnc(C(O)c2ccc(-c3ccccc3)cc2)[nH]1 (stereo unspecified),nt,nt,nt,i,nt,nt
COCCn1c(=O)[nH]c2cc(C(=O)NCCc3ccc(S(N)(=O)=O)cc3)ccc2c1=O,i,i,i,i,i,i
CC[C@@H](C)[C@H](NC(=O)C1CCN(C(=O)[C@@H](NS(=O)(=O)c2ccc(C)cc2)C(C)C)CC1)C(=O)O,i,i,i,i,i,i
O=C(O)c1cc(N=Nc2c(O)ccc3ccccc23)cc(C(=O)O)c1,nt,nt,i,i,nt,nt
Nc1ccc(-c2cnc3ccccc3n2)cc1,i,i,nt,i,i,i
Cc1cc(C(=O)Nc2ccc(Cl)cc2)n(-c2ccccc2)n1,i,i,nt,i,i,i
[O-][n+]1c(/C=C/c2ccccc2)ccc2ccccc21,i,nt,nt,i,nt,nt
Cn1cc(/C=C/c2cc[n+](C)cc2)c2cc(F)ccc21,?,i,nt,i,i,76.6
Cc1cccc(C)c1OCC1CNC(=O)O1 (stereo unspecified),i,i,nt,i,i,i
CCOc1ccc(S(=O)(=O)Nc2cc(Sc3ncn[nH]3)c3oc(=O)sc3c2)cc1,-34,i,i,nt,i,i
CCCCNS(=O)(=O)c1ccc(Br)cc1N1CCC[C@H]1CO,nt,nt,nt,i,nt,nt
COc1ccc(Cl)cc1N(CC(=O)N1CCCC1)S(C)(=O)=O,i,i,nt,i,i,i
COc1ccc(/C=C(\C#N)C(=O)Nc2cccc3ncccc23)cc1OC,i,i,i,i,i,i
O=C(/C=C/c1ccc(O)c(O)c1)c1ccccc1O,-38.0,i,i,i,i,i
CN1CCc2c(sc3c2C(=O)NC(c2ccco2)N3)C1 (stereo unspecified),i,i,i,i,38,i
Cc1ccc(N2C(=O)C3C(C2=O)C(C(=O)c2ccc(Cl)cc2)N2CCCC32)cc1 (stereo unspecified),i,72,52,i,73,46
N#CC(C(=O)NC1CCCCC1)c1nc2ccccc2nc1N1CCN(c2ccc(F)cc2)CC1 (stereo unspecified),-76,nt,i,nt,nt,nt
Cc1cc(CC(=O)O)c2oc(-c3ccoc3)cc(=O)c2c1,i,47,nt,nt,38,i
Cc1ccc(/C=C/C(=O)O)cc1S(=O)(=O)N1CCCCC1,-30,i,i,i,i,i
CC(C)c1ccc(NC(=O)C2(C)Cc3c(-c4cccc(C(F)(F)F)c4)ccnc3O2)cc1 (stereo unspecified),nt,nt,nt,i,nt,nt
SMILES,MEX-5 binding,MCL1-BIM inh,EBV gp42 block,E coli Lon inh,BCLXL inh,GLD-1 TGE inh
CCc1nc2ccc(C(=O)NCCCN3CCCC3=O)cn2c1N(C)C(=O)COc1ccccc1,nt,nt,nt,i,nt,nt
CCCCCCc1cc2cc(S(=O)(=O)c3ccc(F)cc3)c(=O)oc2cc1O,i,i,i,i,i,59.6
CC(C)Cc1cc(C(=O)O)n[nH]1,i,i,i,i,i,i
O=S(=O)(O)c1cc(Cl)cc(N=Nc2ccc(O)cc2O)c1O,nt,nt,nt,i,nt,nt
COC(=O)/C(C#N)=C/c1c(Oc2cc(C)cc(C)c2)nc2c(C)cccn2c1=O,-41,i,i,i,i,i
COc1ccccc1/C=C/C=C1\Oc2c(ccc(O)c2CN(C)C)C1=O,?,42,i,i,53,i
CN(C=[N+](C)C)c1cccc2c1C(=O)c1ccccc1C2=O,-28,i,i,i,35,i

# Assay outcomes (PubChem BioAssay)
